In PubChem BioAssay (NCI) one finds growth inhibition data, which are given here for 38 molecules.

This is part of a sample that, as a whole, favours compounds with a hit. Of some 79,000 tested, about 15% had one in any assay. Unmarked numbers belong to inactive results. Calls of active or inactive are those of the source. Cut-off read from the data, not from the text of the source: active = growth inhibition above about 70%; inactive = the rest.

Experiment [1] can be described thus: NCI Yeast Anticancer Drug Screen. Data for the rad50 strain (AID 155).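 Note: 0% = growth of vehicle-only cultures of the same strain.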 As to conditions: S. cerevisiae rad50 strain growth inhibition; at 50.0 µM; stronger effect = higher value. Summed up: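 DNA repair mutant yeast, compound exposure, growth read-out; inhibition is taken relative to vehicle.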
The nature of experiment [2]: NCI Yeast Anticancer Drug Screen. Data for the mec2-1 strain (AID 157). As to conditions: S. cerevisiae mec2-1 strain, at 50.0 µM, stronger effect = higher value. The method in brief:
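Mutant yeast (mec2-1) grown with compound; growth inhibition relative to vehicle control reported.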

Experiment [3] can be described thus: NCI Yeast Anticancer Drug Screen. Data for the sgs1 mgt1 strain (AID 161).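 Note: 0% = growth of cultures given vehicle only.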 As to conditions: S. cerevisiae sgs1 mgt1 strain, at 50.0 µM, stronger effect = higher value. Summed up:
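Growth of a repair-deficient yeast mutant was monitored after compound treatment and expressed as inhibition relative to vehicle-treated cultures.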

A short description of experiment [4]: NCI Yeast Anticancer Drug Screen. Data for the cln2 rad14 strain (AID 165).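 Note: 0% = growth equal to vehicle treated cultures.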 As to conditions: S. cerevisiae cln2 rad14 strain, at 50.0 µM, stronger effect = higher value. Summed up: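 Readout is yeast growth inhibition versus vehicle-treated controls, using a strain with cln2 and rad14 alterations exposed to compound.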
The nature of experiment [5]: NCI Yeast Anticancer Drug Screen. Data for the bub3 strain (AID 167). As to conditions: S. cerevisiae bub3 mutant strain, at 50.0 µM, stronger effect = higher value. Summed up: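 In this screen, a yeast mutant lacking normal mitotic checkpoint function is challenged with compound. Relative growth versus vehicle gives the inhibition value.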
A short description of experiment [6]: NCI Yeast Anticancer Drug Screen. Data for the mlh1 rad18 strain (AID 175). As to conditions: S. cerevisiae mlh1 rad18 strain growth inhibition; at 50.0 µM; stronger effect = higher value. The method in brief:
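Genetically defined yeast (DNA repair-deficient) exposed to compounds; growth inhibition determined relative to vehicle.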

Take `Cc1ccc(CCOC(=O)Nc2ccccc2)cc1`: the growth inhibition in experiment [1] was -7.55%; in experiment [2] it was 6.4%; in experiment [3], -3.25%; in experiment [4], -13.1%; in experiment [5] it was 1.8%; in experiment [6] it was 17.2%.

Take `COC(=O)Oc1nn(C(=O)OC)c(=O)c2ccccc12` (tested in a mixture with another compound): the growth inhibition is -5.85% in experiment [1]; 3.1% in experiment [2]; 3% in experiment [3]; -0.8% in experiment [4]; 11.3% in experiment [5]; 33.5% in experiment [6].

On to `Nc1ccc(P(=O)(O)c2ccc(N)cc2Br)c(Br)c1`, for which the growth inhibition in experiment [1] is 35.1%; in experiment [2], -6.1%; in experiment [3] it was 18.4%; in experiment [4], 1.55%; in experiment [5], -4%; in experiment [6] it was -6.8%.

Consider `CC(=O)OC1/C=C(/C)CCC2OC2(C)CC2OC(=O)C3(CC3)C12` (stereo not drawn), for which the growth inhibition in experiment [1] was 0.85%; in experiment [2], -20.5%; in experiment [3] it was -2%; in experiment [4], 10.7%; in experiment [5] it was 1%; in experiment [6], -7.2%.

Consider `Fc1ccccc1-c1nnc(-c2ccc3ccccc3c2)o1`, for which the growth inhibition was 33.1% in experiment [1]; 14.8% in experiment [2]; 32.4% in experiment [3]; 23.9% in experiment [4]; 40.5% in experiment [5]; 14.7% in experiment [6].

In the case of `N#CC(c1ccccc1)N1CCCN(C(C#N)c2ccccc2)C1c1ccccc1O` (stereo not drawn), the growth inhibition in experiment [1] was 31.4%; in experiment [2], -8.65%; in experiment [3], -6.85%; in experiment [4] it was 17.9%; in experiment [5] it was 18.4%; in experiment [6], 13.2%.

For `CCO/C(O)=c1/s/c(=C(\C#N)c2nc3ccccc3[nH]2)n(-c2ccccc2)c1=N`, the growth inhibition is 11.6% in experiment [1]; 3.4% in experiment [2]; 2.3% in experiment [3]; -37.9% in experiment [4]; -20.4% in experiment [5]; -26.8% in experiment [6].

In the case of `COC(=O)/C(C)=C/C=C/C(C)C(O)C(C)C1OC(CC(OC)OC)C(C)C(O)C1C` (stereo not drawn), the growth inhibition is 28.9% in experiment [1]; 22.2% in experiment [2]; 9.75% in experiment [3]; 2.65% in experiment [4]; 2.9% in experiment [5]; 19.9% in experiment [6].

Consider `CCCCCCNC1=C(OC)C(=O)C(NCCCCCC)=C(OC)C1=O`, for which the growth inhibition in experiment [1] was -7.4%; in experiment [2] it was 7.9%; in experiment [3], 2.1%; in experiment [4], -54.9%; in experiment [5], 8.5%; in experiment [6] it was -13.6%.

As for `Cc1cc(Cl)cc(Cl)c1OCC(=O)O`, the growth inhibition was 6.3% in experiment [1]; -1.35% in experiment [2]; 4.4% in experiment [3]; -24.3% in experiment [4]; -1.75% in experiment [5]; 0.05% in experiment [6].

Consider `CC1=Nn2c(nnc2-c2ccc(Cl)cc2)NC(C)(C)C1`, for which the growth inhibition is 25.2% in experiment [1]; 5.55% in experiment [2]; 7.65% in experiment [3]; 7.95% in experiment [4]; 39.1% in experiment [5]; 26.3% in experiment [6].

On to `CCCCCC(Oc1ccc(Cl)cc1Cl)C(=O)O` (stereo not drawn), for which the growth inhibition was 96.7% (active) in experiment [1]; 85.6% (active) in experiment [2]; 97.5% (active) in experiment [3]; 93% (active) in experiment [4]; 91.2% (active) in experiment [5]; 93.5% (active) in experiment [6].

Consider `CCCC=Nc1ccccc1`, for which the growth inhibition in experiment [1] is 8.3%; in experiment [2], 3.65%; in experiment [3], 14.5%; in experiment [4] it was -19.9%; in experiment [5], 10.8%; in experiment [6], 13.1%.

Consider `NC(=O)c1ccncc1`, for which the growth inhibition in experiment [1] is -5%; in experiment [2], -7.3%; in experiment [3], -13.1%; in experiment [4], 5.35%; in experiment [5], -1.05%; in experiment [6], -6%.

Turning to `CN(C)CCNC(=O)c1ccc(Cl)c2cc3ccccc3nc12`, the growth inhibition in experiment [1] was 83.3% (active); in experiment [2] it was 66.3%; in experiment [3] it was 58%; in experiment [4], 50.7%; in experiment [5], 15.7%; in experiment [6] it was 85.8% (active).

With `COc1nc(C(=O)NNC(=O)c2nc(OC)c3ccccc3c2-c2ccccc2)c(-c2ccccc2)c2ccccc12`, the growth inhibition was -6.9% in experiment [1]; -5.8% in experiment [2]; -19.2% in experiment [3]; -8.7% in experiment [4]; -17% in experiment [5]; 1.3% in experiment [6].

In the case of `CCCCCCCCCCCCCC(=O)OCC(CCS(=O)(=O)O[C@H]1CC[C@@]2(C)C(=CC[C@@H]3C2CC[C@]2(C)C(=O)CCC32)C1)OC(=O)CCCCCCCCCCCCC` (stereo partly drawn), the growth inhibition in experiment [1] is -32.8%; in experiment [2] it was -30.9%; in experiment [3] it was -15.3%; in experiment [4], -26.6%; in experiment [5], -22.2%; in experiment [6], -23.6%.

As for `CC(C)CC(NC(=O)CNC(=O)/C=C/c1ccco1)C(N)=O` (stereo not drawn), the growth inhibition in experiment [1] was -16.9%; in experiment [2], -29%; in experiment [3], -9.2%; in experiment [4], -11.2%; in experiment [5] it was -10.1%; in experiment [6] it was -18.5%.

On to `Nc1cccc(OCC2CCCN3CCCCC23)c1` (stereo not drawn), for which the growth inhibition in experiment [1] was 20%; in experiment [2] it was -17.9%; in experiment [3], 4.9%; in experiment [4] it was 2.45%; in experiment [5], 6.05%; in experiment [6] it was -64.8%.

With `CCCCCCCCCCCCCCC(CCCCCCCCCCCCCC)c1ccccc1`, the growth inhibition was 38.4% in experiment [1]; -1.25% in experiment [2]; 11.6% in experiment [3]; -29.4% in experiment [4]; -2.65% in experiment [5]; 12.2% in experiment [6].

Consider `Cc1cc(=O)[nH]c(N/N=C2/CCCCC2C)n1` (stereo not drawn), for which the growth inhibition in experiment [1] was -29.4%; in experiment [2] it was -25%; in experiment [3], -7.05%; in experiment [4], -0.6%; in experiment [5] it was -24.3%; in experiment [6], -21.8%.

For `N/C(=N/N=C/C1CCCCC1)NO`, the growth inhibition was 0.95% in experiment [1]; -9.25% in experiment [2]; -24.1% in experiment [3]; 3.4% in experiment [4]; -13.9% in experiment [5]; 13.6% in experiment [6].

For the molecule `NN1CC(=O)N(c2ccccc2)CC1=O`, the growth inhibition in experiment [1] was 0.5%; in experiment [2] it was 4.45%; in experiment [3], -0.6%; in experiment [4], 42.8%; in experiment [5], -7.65%; in experiment [6], 4.7%.

Consider `CC1(C)N=C(Oc2ccccc2)n2nccc2N1`, for which the growth inhibition was -12.6% in experiment [1]; -15.6% in experiment [2]; -14.6% in experiment [3]; 2.55% in experiment [4]; -18.3% in experiment [5]; -29.6% in experiment [6].

As to `COC12CC3C4CCC5CC(O)CCC5(C)C4CCC3(C)C1C(C)C1(CCC(C)CO1)O2` (stereo not drawn), the growth inhibition is 33.6% in experiment [1]; 8.7% in experiment [2]; 13.1% in experiment [3]; 19.8% in experiment [4]; 1.05% in experiment [5]; -0.4% in experiment [6].

For the molecule `CCOc1ccc(NC(=O)Nc2cccc(Cl)c2C)cc1`, the growth inhibition in experiment [1] is 0.45%; in experiment [2], 9.25%; in experiment [3] it was 11.4%; in experiment [4] it was -13.8%; in experiment [5], 9.85%; in experiment [6], -20.6%.

For `Nc1nc2ncn(CC(O)COC(=O)c3ccccc3)c2c(=O)[nH]1` (stereo not drawn), the growth inhibition in experiment [1] was 23.8%; in experiment [2], -8.85%; in experiment [3], 27.3%; in experiment [4], 28.3%; in experiment [5], 27.4%; in experiment [6], 39.2%.

`O=S1c2ccccc2NC(c2ccc3ccccc3c2)CC1c1ccccc1` (stereo not drawn): the growth inhibition in experiment [1] is -46.2%; in experiment [2], -22.1%; in experiment [3], -6.75%; in experiment [4], 1.9%; in experiment [5] it was 5.05%; in experiment [6] it was -18.2%.

Take `N#CCCN1CCCC1=O`: the growth inhibition is -11.8% in experiment [1]; -7.55% in experiment [2]; -12.5% in experiment [3]; -22.4% in experiment [4]; 6% in experiment [5]; 6.15% in experiment [6].

Consider `O=C1NC2=NN=C(c3ccc(Br)cc3)CN2NC12c1ccccc1-c1ccccc12`, for which the growth inhibition was -21.6% in experiment [1]; -15.8% in experiment [2]; -13.8% in experiment [3]; 21.6% in experiment [4]; -14.2% in experiment [5]; 4.2% in experiment [6].

`CCNC(=O)OCc1cc(Cl)cc(Cl)c1OC(=O)NCC`: the growth inhibition in experiment [1] is 99.5% (active); in experiment [2], 99.2% (active); in experiment [3], 99.7% (active); in experiment [4], 96.8% (active); in experiment [5], 98.5% (active); in experiment [6], 99.5% (active).

Take `CCCCCCCC[N+](C)(C)C`: the growth inhibition in experiment [1] was -48.8%; in experiment [2], -44.5%; in experiment [3], -26.6%; in experiment [4], 11.5%; in experiment [5] it was -28.7%; in experiment [6], -39.8%.

Regarding `CCCCCCC(=O)C(=O)O`, the growth inhibition in experiment [1] is 41.4%; in experiment [2] it was 37.8%; in experiment [3], 35.5%; in experiment [4] it was 3.65%; in experiment [5] it was 18.9%; in experiment [6] it was 59.5%.

Take `CC1CC[P+](C)(Cc2ccccc2)C1` (mixture of isomers): the growth inhibition in experiment [1] was 8.7%; in experiment [2] it was 0.8%; in experiment [3], -18.4%; in experiment [4] it was 1.9%; in experiment [5] it was 5.45%; in experiment [6], 18.6%.

In the case of `C/C(=N\O)C(=O)c1cccc([N+](=O)[O-])c1`, the growth inhibition in experiment [1] is 12%; in experiment [2], 8.3%; in experiment [3], 15.4%; in experiment [4] it was 2.75%; in experiment [5] it was -7.45%; in experiment [6], 27.1%.

In the case of `COc1cc(C=O)cc(NC(C)=O)c1OC(C)=O`, the growth inhibition in experiment [1] was 6.55%; in experiment [2], 0.3%; in experiment [3], 4.85%; in experiment [4], -4.85%; in experiment [5], 24.9%; in experiment [6] it was 9.95%.

As to `CC(=NCc1ccccc1)c1c(C)cc(=O)n(-c2ccccc2)c1O`, the growth inhibition in experiment [1] was -12.8%; in experiment [2], -6.45%; in experiment [3], -6.15%; in experiment [4], -70.5%; in experiment [5], -24.8%; in experiment [6], -12%.

On to `CC1(C)C2CC3C(CCC4C(=O)OC(=O)C43)C1C2` (stereo not drawn), for which the growth inhibition in experiment [1] was -1.2%; in experiment [2] it was 10.2%; in experiment [3] it was -3.8%; in experiment [4] it was -5.3%; in experiment [5] it was -4.3%; in experiment [6] it was -2.35%.
